Each structure is given as a SMILES string. Active and inactive are the calls of the source. How the source made its calls: active means hit-call score of the fitted dose curve at least 0.9, where 1 is the maximum; inactive means score below 0.9.

We go through two compounds from PubChem BioAssay (EPA / NIEHS).

Assay [1] can be described thus: UKN2_HCS_IMR90_neural_migration: University of Konstanz (UKN) Leist Lab Neural Crest Cell Migration Assay in human induced IMR90 Pluripotent Stem Cells (UKN2) (AID 2284204). The conditions noted are these: actives raise or lower the signal. Summed up: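 Using a 96-well stopper format with PLO/laminin/fibronectin coating, neural crest cells from iPSC migrate in cytokine-supplemented N2-S medium; after 24 h, chemicals are applied for a further 24 h, then cells are imaged after dye staining.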

The nature of assay [2]: IUF_NPC1b_proliferation_BrdU_72hr: Leibniz Research Institute for Environmental Medicine (IUF) 72-hour Neural Progenitor Cell Bromodeoxyuridine (BrdU) Proliferation Assay (NPC1b) (AID 2284207). The method, then: IUF_NPC1 is a cell-based, multiplexed assay that uses hNPC, a human primary neural progenitor cells, with measurements taken at 72 hours after chemical dosing in a 96-well plate. Human neural progenitor cells (hNPC) are generated from human fetal brain cortex at gestational week (GW) 16-19. Grown in suspension culture and under proliferative conditions (proliferation media and growth factors), these cells represent neural progenitor cell proliferation. In the NPC1 assay, hNPC's are exposed to the test compound for 72h. Cell proliferation is assessed as an increase in sphere area using automated phase contrast imaging and as incorporation of Bromodeoxyuridine (BrdU) during DNA synthesis using a luminescence-based cell proliferation ELISA. In parallel, the cell viability is assessed using an alamar blue viability assay and the cytotoxicity using a lactate dehydrogenase dependent membrane integrity assay.IUF_NPC1b_proliferation_BrdU_72hr is one of 4 assay components measured from the IUF_NPC1 assay. […]

Assay [3] can be described thus: IUF_NPC1a_proliferation_area_72hr: Leibniz Research Institute for Environmental Medicine (IUF) 72-hour Neural Progenitor Cell Proliferation Area Assay (NPC1a) (AID 2284208). The method, boiled down:
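Proliferation is scored as sphere area gain in primary human fetal neural progenitors treated for 72 h in EGF/FGF-containing medium. Viability, LDH and BrdU readouts come from the same wells.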

A short description of assay [4]: IUF_NPC1_viability_72hr: Viability Assessment at 72 hours in the Leibniz Research Institute for Environmental Medicine (IUF) Neural Progenitor Cell Proliferation Assay (NPC1) (AID 2284209). The method, boiled down: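 Viability was measured by resazurin-to-resorufin fluorescence (alamar blue) after 72 h of continuous exposure without compound renewal. Each well held one hNPC sphere (gestational week 16-19 fetal cortex, 0.25-0.35 mm) cultured in EGF/FGF proliferation medium at 37C and pH 7.2-7.6.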

As to `CCCCNS(=O)(=O)c1ccccc1`, the call in assay [1], in assay [3] and in assay [4] was inactive. In assay [2], the AC50 was 11.9 µM (active).

As to `Cc1c(C(=O)c2c[nH]n(C)c2=O)ccc(S(C)(=O)=O)c1C1=NOCC1`, the compound was called inactive in assay [2], in assay [3] and in assay [4].
